Screen size: about 5,500 compounds; about 2,000 (36%) were called active. Roughly 18% stayed inconclusive and do not appear here. Rule as the data show it: active = normalized growth mostly below about 0.91 (no sharp cut-off); inconclusive = no clear call, values can overlap the other calls; inactive = mostly above about 0.92. Some of the results follow.
Assay: chemical genetic growth profiling, strain panel (AID 1159580);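 also: tested at 20 µM; growth read once vehicle control cultures reached saturation at 30 °C; 1 = growth at the plate median or of vehicle wells; lower values mean less growth of the strain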
Details: growth OD
[1] = S. cerevisiae deletion strains, locus YHR030C, strain SLT2, stronger effect = lower value

Measured: normalized growth

CCOc1ccc2nc(S(N)(=O)=O)sc2c1
inactive: [1] 0.978 | S. cerevisiae deletion strains, locus YHR079C, strain IRE1, stronger effect = lower value 0.969 | S. cerevisiae deletion strains, locus YJL095W, strain BCK1, stronger effect = lower value 1.02 | S. cerevisiae deletion strains, locus YJR066W, strain TOR1, stronger effect = lower value 0.924 | S. cerevisiae deletion strains, locus YLR113W, strain HOG1, stronger effect = lower value 1.05 | S. cerevisiae deletion strains, locus YNL183C, strain NPR1, stronger effect = lower value 0.927 | S. cerevisiae deletion strains, locus YOR231W, strain MKK1, stronger effect = lower value 0.955 | S. cerevisiae deletion strains, locus YPL256C, strain CLN2, stronger effect = lower value 0.963

COc1ccc(C(=O)CN2CCN(c3cc(C)nc4ccccc34)CC2)cc1
inactive: S. cerevisiae deletion strains, locus YAL013W, strain DEP1, stronger effect = lower value 1.01 | S. cerevisiae deletion strains, locus YBR229C, strain ROT2, stronger effect = lower value 1.01 | S. cerevisiae deletion strains, locus YCL061C, strain MRC1, stronger effect = lower value 1 | S. cerevisiae deletion strains, locus YDL101C, strain DUN1, stronger effect = lower value 0.968 | S. cerevisiae deletion strains, locus YDL134C, strain PPH21, stronger effect = lower value 0.994 | S. cerevisiae deletion strains, locus YDR150W, strain NUM1, stronger effect = lower value 0.982 | S. cerevisiae deletion strains, locus YEL061C, strain CIN8, stronger effect = lower value 0.979 | S. cerevisiae deletion strains, locus YGR078C, strain PAC10, stronger effect = lower value 1 | [1] 0.905 | S. cerevisiae deletion strains, locus YHR087W, strain rtc3, stronger effect = lower value 0.994 | S. cerevisiae deletion strains, locus YJL187C, strain SWE1, stronger effect = lower value 1 | S. cerevisiae deletion strains, locus YJR043C, strain POL32, stronger effect = lower value 1 | S. cerevisiae deletion strains, locus YJR075W, strain HOC1, stronger effect = lower value 1.01 | S. cerevisiae deletion strains, locus YLR039C, strain RIC1, stronger effect = lower value 0.956 | S. cerevisiae deletion strains, locus YLR058C, strain SHM2 (second series), stronger effect = lower value 1.01 | S. cerevisiae deletion strains, locus YLR085C, strain ARP6, stronger effect = lower value 0.987 | S. cerevisiae deletion strains, locus YLR262C, strain YPT6, stronger effect = lower value 0.942 | S. cerevisiae deletion strains, locus YML094W, strain GIM5, stronger effect = lower value 0.957 | S. cerevisiae deletion strains, locus YMR219W, strain ESC1, stronger effect = lower value 0.997 | S. cerevisiae deletion strains, locus YMR263W, strain SAP30, stronger effect = lower value 1.04 | S. cerevisiae deletion strains, locus YMR307W, strain GAS1, stronger effect = lower value 1.09 | S. cerevisiae deletion strains, locus YNL153C, strain GIM3, stronger effect = lower value 1.01 | S. cerevisiae deletion strains, locus YNL298W, strain CLA4 (second series), stronger effect = lower value 0.975 | S. cerevisiae deletion strains, locus YNL322C, strain KRE1, stronger effect = lower value 0.998 | S. cerevisiae deletion strains, locus YNR030W, strain Alg12, stronger effect = lower value 0.994 | S. cerevisiae deletion strains, locus YOL006C, strain TOP1, stronger effect = lower value 0.995 | S. cerevisiae deletion strains, locus YPL055C, strain LGE1, stronger effect = lower value 1.01 | S. cerevisiae deletion strains, locus YPL241C, strain CIN2, stronger effect = lower value 1.05 | S. cerevisiae deletion strains, locus YPR135W, strain CTF4, stronger effect = lower value 0.944 | S. cerevisiae strains, strain wild type, stronger effect = lower value 1
